Experimental data published in PubChem BioAssay (EPA / NIEHS).
Several values for one entry are separate records, joined by “and”; a condition that tells them apart may be missing. Equal values may be shown once. Inconclusive results are not listed. Some structures have more than one record in an assay (separate samples or runs), and their calls can disagree. Activity calls are given as the source filed them. How the source made its calls, unless noted: active means hit-call score of the fitted dose curve at least 0.9, where 1 is the maximum; inconclusive means response in the unintended direction; inactive means score below 0.9.

Columns and labels:
[1] = read-out: UDP glucuronosyltransferase (UGT1A6), UGT1A6 (gene 54578); assay: LTEA_HepaRG_UGT1A6: Life Technologies and Expression Analysis (LTEA) Assay for UDP glucuronosyltransferase (UGT1A6) using HepaRG (AID 2283539; active means hit-call score of the fitted dose curve at least 0.9, where 1 is the maximum; inactive means score below 0.9); details: mRNA level, 48 h; actives raise or lower the signal
Method in brief: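 Expression was quantified by TaqMan qRT-PCR on Fluidigm arrays with ACTB/GAPDH/POLR2A normalization and bidirectional fitting against 0.5% DMSO. HepaRG cells (~100,000/well) were treated in duplicate for 48 h at eight half-log concentrations up to 100 uM in serum-free induction medium.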

[2] = read-out: X-box binding protein 1 (XBP1), XBP1 (gene 7494); assay: LTEA_HepaRG_XBP1: Life Technologies and Expression Analysis (LTEA) Assay for X-box binding protein 1 (XBP1) using HepaRG (AID 2283540; active means hit-call score of the fitted dose curve at least 0.9, where 1 is the maximum; inactive means score below 0.9); details: mRNA level, 48 h; actives raise or lower the signal
Method in brief: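 XBP1 transcript by qRT-PCR (housekeeping-normalized: ACTB, GAPDH, POLR2A) after 48 h chemical treatment of HepaRG cells, 8-point half-log series topping at 100 uM, vehicle 0.5% DMSO. Gain and loss of signal fitted relative to DMSO.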

[3] = LTEA_HepaRG_LDH_cytotoxicity: Cytotoxicity Assessment in the Life Technologies and Expression Analysis (LTEA) Assay (AID 2283563);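 on AC50: LDH activity released into spent culture medium as a marker of cell death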
Method in brief: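 LDH release into culture medium read after 48 h chemical treatment of HepaRG cells. Duplicate wells, eight-point half-log series topping at 100 uM, 0.5% DMSO vehicle and baseline.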

[4] = target: Cellular tumor antigen p53 (Homo sapiens) (UniProt P04637); assay: TOX21_p53_BLA_p2_ratio: Tox21 HCT-116 p53 Agonism Beta-lactamase Assay, Ratio, Phase 2 (AID 2283592)
Method in brief: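 Read-out is the blue/green (460/530 nm, 405 nm excitation) ratio after 2 h CCF4-AM loading, fitted as gain versus DMSO. Compounds, pinned at 217-fold dilution from DMSO stocks, stayed 16 h on HCT-116 beta-lactamase reporter cells seeded 5 h earlier.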

[5] = target: Cellular tumor antigen p53 (Homo sapiens) (UniProt P04637); assay: TOX21_p53_BLA_p3_ratio: Tox21 HCT-116 p53 Agonism Beta-lactamase Assay, Ratio, Phase 3 (AID 2283596)
Method in brief: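 Cells were seeded at 4000/well, rested 5 h at 37C, then dosed with DMSO compound solutions (217-fold dilution) for 16 h. CCF4-AM substrate was loaded for 2 h at room temperature, and the 460/530 nm emission ratio was fitted for gain of signal versus DMSO.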

[6] = TOX21_p53_BLA_p4_viability: Viability Assessment in the Tox21 HCT-116 p53 Agonism Beta-lactamase Assay, Phase 4 (AID 2283597);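 further: hits lower the luminescence signal meaning cytotoxicity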
Method in brief: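 Cytotoxicity as reduced cellular ATP (CellTiter-Glo luminescence, 30 min room temperature), measured in the same wells following the CCF4 FRET p53 reading. Human HCT-116 cells received compounds in DMSO (217-fold dilution) for 16 h.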

[7] = target: Cellular tumor antigen p53 (Homo sapiens) (UniProt P04637); assay: TOX21_p53_BLA_p5_ratio: Tox21 HCT-116 p53 Agonism Beta-lactamase Assay, Ratio, Phase 5 (AID 2283599)
Method in brief: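 HCT-116 p53-bla cells (4000/well) plated 5 h, dosed with compound (217-fold DMSO dilution) for 16 h at 37 C; CCF4-AM substrate 2 h at room temperature. Activity is the 460/530 nm emission ratio (405 nm excitation), fitted in gain-of-signal direction versus DMSO.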

[8] = TOX21_p53_BLA_p5_viability: Viability Assessment in the Tox21 HCT-116 p53 Agonism Beta-lactamase Assay, Phase 5 (AID 2283600)
Method in brief: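 Viability came from CellTiter-Glo ATP luminescence, read after 30 min at room temperature. Before this, HCT-116 p53-bla cells (4000/well) had 16 hours of compound exposure at 37C, with DMSO stocks diluted 217-fold on transfer.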

[9] = target: Cellular tumor antigen p53 (Homo sapiens) (UniProt P04637); assay: TOX21_p53_BLA_p4_ratio: Tox21 HCT-116 p53 Agonism Beta-lactamase Assay, Ratio, Phase 4 (AID 2283601)
Method in brief: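 HCT-116 p53 beta-lactamase reporter cells (4000/well) preincubated 5 h, then compound (217-fold dilution of DMSO stock) for 16 h at 37C. CCF4-AM substrate added 2 h at room temperature; 460/530 nm emission ratio fitted upward versus DMSO.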

[10] = Tanguay_ZF_120hpf_MORT_legacy: (Legacy) Oregon State University Tanguay Lab 120 Hour Post-fertilization zebrafish Assay for Mortality (AID 2283633);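 on AC50: fitted as increase in binary mortality versus DMSO negative control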
Method in brief: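 Static waterborne exposure from 6 to 120 hpf at 28C of single dechorionated wild-type (5D) embryos per well, 0.64% DMSO final. Death recorded present/absent by brightfield at 24 and 120 hpf.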

[11] = Tanguay_ZF_120hpf_YSE_legacy: (Legacy) Oregon State University Tanguay Lab 120 Hour Post-fertilization zebrafish Assay for Yolk Sac Edema (AID 2283634);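 on AC50: actives raise the incidence of yolk sac edema above the DMSO baseline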
Method in brief: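 Presence or absence of yolk sac edema was recorded at 120 hpf in surviving larvae. These were wild-type Tropical 5D embryos, chorion removed at 4 hpf, held in static exposure at 28C from 6 hpf with 0.64% DMSO vehicle.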

[12] = Tanguay_ZF_120hpf_AXIS_legacy: (Legacy) Oregon State University Tanguay Lab 120 Hour Post-fertilization zebrafish Assay for Body Axis Malformation (AID 2283635);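 on AC50: potency for an increased fraction of larvae scored with body axis malformation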
Method in brief: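 Binary scoring of axis defects at 120 hpf under brightfield, fitted positive versus DMSO. Tropical 5D embryos, chorion removed by pronase at 4 hpf, were singly exposed in sealed, dark plates at 28C from 6 hpf; DMSO 0.64% final.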

[13] = Tanguay_ZF_120hpf_EYE_legacy: (Legacy) Oregon State University Tanguay Lab 120 Hour Post-fertilization zebrafish Assay for Eye Malformation (AID 2283636);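 further: binary presence or absence of eye malformation scored by brightfield in 120 hpf larvae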
Method in brief: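 5D wild-type embryos, pronase-dechorionated at 4 hpf; static exposure 6–120 hpf, 28C, dark; DMSO 0.64% final; 5uM trimethyltin chloride positive control. Binary eye-defect scoring at 120 hpf; dead embryos not scored.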

[14] = Tanguay_ZF_120hpf_SNOU_legacy: (Legacy) Oregon State University Tanguay Lab 120 Hour Post-fertilization zebrafish Assay for Snout Malformation (AID 2283637)
Method in brief: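 Binary brightfield scoring of snout malformation at 120 hpf. Dechorionated 5D wild-type embryos, one per well, static exposure from 6 hpf at 28C, sealed and dark; final DMSO 0.64% (vol/vol), DMSO as baseline; 5uM trimethyltin chloride positive control.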

[15] = Tanguay_ZF_120hpf_JAW_legacy: (Legacy) Oregon State University Tanguay Lab 120 Hour Post-fertilization zebrafish Assay for Jaw Malformation (AID 2283638);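 on AC50: active means more embryos with jaw malformation than DMSO controls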
Method in brief: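 Binary jaw-malformation call at 120 hpf by brightfield microscopy. Embryos (Tropical 5D strain, chorion removed at 4 hpf) were dosed statically at 6 hpf, one per well, at 28C with 0.64% DMSO. Embryos that died were not scored.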

[16] = Tanguay_ZF_120hpf_PE_legacy: (Legacy) Oregon State University Tanguay Lab 120 Hour Post-fertilization zebrafish Assay for Pericardial Edema (AID 2283640);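 on AC50: potency for increased incidence of pericardial edema versus DMSO baseline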
Method in brief: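 Scoring was binary, by brightfield microscopy at 120 hpf, and skipped where mortality occurred. Wild-type embryos were kept under sealed, foil-covered static exposure at 28C in 0.64% (vol/vol) DMSO.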

[17] = Tanguay_ZF_120hpf_BRAI_legacy: (Legacy) Oregon State University Tanguay Lab 120 Hour Post-fertilization zebrafish Assay for Brain Malformation (AID 2283641)
Method in brief: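 Binary brightfield scoring of brain malformation at 120 hpf in Tropical 5D larvae held under static exposure at 28C (0.64% v/v DMSO), non-mortality endpoints skipped if dead. Positive control: 5uM trimethyltin chloride; fit versus DMSO.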

[18] = ATG_XTT_Cytotoxicity: Cytotoxicity Assessment in the Attagene TRANS-FACTORIAL HepG2 Assay (AID 2283584)
Method in brief: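 Viability endpoint from XTT after 24 h chemical exposure of reporter-transfected human HepG2 liver cells; signal loss fitted relative to DMSO negative control.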

[19] = Tanguay_ZF_120hpf_OTIC_legacy: (Legacy) Oregon State University Tanguay Lab 120 Hour Post-fertilization zebrafish Assay for Otic Vesicle Malformation (AID 2283639)
Method in brief: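 Brightfield scoring at 120 hpf, binary present/absent; DMSO negative control, 5uM trimethyltin chloride positive control. Static exposure at 28C, final DMSO 0.64% (vol/vol). Dead embryos not scored for malformation.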

[20] = TOX21_p53_BLA_p2_viability: Viability Assessment in the Tox21 HCT-116 p53 Agonism Beta-lactamase Assay, Phase 2 (AID 2283591);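 further: compound exposure lasted 16 h at 37 °C; actives lower the ATP signal meaning cytotoxicity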
Method in brief: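 HCT116 p53-bla cells, 4000/well, dosed after 5 h plating (217-fold dilution of DMSO stocks) and incubated 16 h at 37C. Viability taken as cellular ATP by CellTiter-Glo luminescence after 30 min RT; signal loss marks cytotoxicity.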

Measured: AC50

Cellular tumor antigen p53 (Homo sapiens), sequence (P04637 whole entry, looked up): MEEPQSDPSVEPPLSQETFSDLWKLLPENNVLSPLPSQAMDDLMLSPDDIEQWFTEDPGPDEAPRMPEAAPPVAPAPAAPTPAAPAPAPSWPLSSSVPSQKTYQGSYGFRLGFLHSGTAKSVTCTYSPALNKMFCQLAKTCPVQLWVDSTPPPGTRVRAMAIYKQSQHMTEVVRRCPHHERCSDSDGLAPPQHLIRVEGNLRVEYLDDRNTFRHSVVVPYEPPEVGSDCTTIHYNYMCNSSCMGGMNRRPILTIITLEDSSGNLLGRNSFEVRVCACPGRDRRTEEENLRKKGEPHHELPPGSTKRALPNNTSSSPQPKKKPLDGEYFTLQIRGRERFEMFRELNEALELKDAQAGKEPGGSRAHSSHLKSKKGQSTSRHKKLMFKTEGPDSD

C=CCOC(=O)C(C)(C)OC(=O)c1cc(-n2c(=O)cc(C(F)(F)F)n(C)c2=O)ccc1Cl
not listed: [18] | [19] | [20]
inactive: all other assays above

CC1(C)C(C=C(Cl)Cl)C1C(=O)OC(C#N)c1cccc(Oc2ccccc2)c1 (stereo not given)
active: [11] 1.7 µM | [12] 1.23 µM | [13] 1.82 µM | [14] 1.53 µM | [15] 1.66 µM | [16] 1.66 µM
not listed: [20]
inactive: all other assays above

COCc1cnc(C2=NC(C)(C(C)C)C(=O)N2)c(C(=O)O)c1 (stereo not given)
inactive: [1] | [2] | [3] | [10] | [11] | [13] | [14] | [15] | [16] | [17]

COc1ccc(-c2ccccc2)cc1NNC(=O)OC(C)C
not listed: [18] | [20]
inactive: all other assays above

COC(=O)NS(=O)(=O)c1ccc(N)cc1
not listed: [6] | [8] | [18] | [19] | [20]
inactive: all other assays above

CNC(=O)Oc1cccc2ccccc12
not listed: [2] | [18] | [20]
inactive: all other assays above

O=C(Nc1ccccc1-c1ccc(Cl)cc1)c1cccnc1Cl
not listed: [2] | [18] | [19] | [20]
inactive: all other assays above

O=C1C2CC=CCC2C(=O)N1SC(Cl)(Cl)Cl (stereo not given)
inactive: [1] | [4] | [5] | [6] | [7] | [8] | [9] | [11] | [12] | [14] | [15] | [19] | [16] | [17]
active: [3] 74.5 µM | [4] 4.12 µM and 7.62 µM | [5] 77.7 µM and 6.5 µM | [6] 18.1 µM | [7] 19.5 µM | [9] 10.3 µM | [10] 25.1 µM

CCCCC(O)(Cn1cncn1)c1ccc(Cl)cc1Cl (stereo not given)
active: [1] 73.4 µM | [6] 82 µM | [7] 72.8 µM | [9] 87 µM
not listed: [2] | [13] | [17] | [18] | [19] | [20]
inactive: all other assays above

COC(=O)N(C(=O)N1CO[C@@]2(C(=O)OC)Cc3cc(Cl)ccc3C2=N1)c1ccc(OC(F)(F)F)cc1
active: [3] 60.5 µM | [4] 46.3 µM | [9] 37.6 µM
not listed: [2] | [12] | [18] | [19]
inactive: all other assays above

CCOc1cc(C(C)(C)C)ccc1C1COC(c2c(F)cccc2F)=N1 (stereo not given)
inactive: [1] | [3] | [10] | [11] | [12] | [13] | [14] | [15] | [16] | [17]

Clc1cccc(C(Cl)(Cl)Cl)n1
not listed: [2] | [4] | [9] | [16] | [18] | [19]
inactive: all other assays above

CCOC(=O)C(C)OC(=O)c1cc(Oc2ccc(C(F)(F)F)cc2Cl)ccc1[N+](=O)[O-] (stereo not given)
not listed: [2] | [14] | [15] | [18] | [19] | [20]
inactive: all other assays above

O=P(O)(O)CCCl
not listed: [2] | [6] | [15] | [18] | [20]
inactive: all other assays above

Cc1cc(C)nc(Nc2ccccc2)n1
not listed: [2] | [9] | [12] | [18] | [19] | [20]
inactive: all other assays above

O=C(O)c1c(Cl)ccc2cc(Cl)cnc12
inactive: [1] | [3] | [10] | [11] | [12] | [13] | [14] | [15] | [16]

CCOP(=O)(OCC)Oc1nc(Cl)c(Cl)cc1Cl
active: [7] 38.3 µM | [9] 61.7 µM | [10] 0.887 µM
not listed: [2] | [18] | [19] | [20]
inactive: all other assays above
